Molecules are shown by their SMILES. Active and inactive are the calls of the source.

The nature of experiment [1]: E. coli DRC41 culture turbidity changes, primary screen, E. coli filamentation inducer project, strain DRC41, OD650, 48 h (AID 1152).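 Also: E. coli MC1000 strain DRC41 lacking acrAB efflux pump and sulA.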 To be noted: E. coli DRC41 (acrAB sulA), higher = more signal, called active from +8 up or from −8 down.
Experiment [2] can be described thus: small-molecule binders of probe aLefty1, primary screen, biochemical, small-molecule microarray, 635/667 nm fluorescence (AID 1153).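 Also: score merges spot fluorescence with signal-to-noise ratio from the scanned slide images.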 To be noted: higher = more signal.
Experiment [3] can be described thus: PSAC antagonists in infected red cells, primary screen, cell-based, P. falciparum Indochina, OD700, 1 h (AID 1154). To be noted: P. falciparum Indochina infected RBC osmotic lysis, higher = more signal, called active from +8 up or from −8 down.
Experiment [4] can be described thus: PSAC antagonists in infected red cells, primary screen, cell-based, P. falciparum Indochina, OD700, 2 h (AID 1155).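 Also: lysis reports solute entry through the parasite surface anion channel PSAC; channel blockers reduce lysis of infected cells.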 To be noted: P. falciparum Indochina infected erythrocytes, osmotic lysis OD700; higher = more signal, called active from +8 up or from −8 down.
Experiment [5] is described as follows: osmotic lysis modulators in infected erythrocytes, primary screen, PSAC antagonist project, cell-based, P. falciparum Indochina, OD700, 3 h (AID 1156). To be noted: higher = more signal, called active from +8 up or from −8 down.
Experiment [6] in a line: PSAC antagonists in infected red cells, primary screen, cell-based, P. falciparum Indochina, OD700, 18 h (AID 1157). To be noted: P. falciparum Indochina infected erythrocytes, osmotic lysis OD700, 18 h; higher = more signal, called active from +8 up or from −8 down.
Experiment [7] in a line: modulators of S6 phosphorylation in cells, primary screen, cell-based, A549, cytoblot, luminescence, serum-stimulated (AID 1158).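 Also: serum-stimulated A549 lung adenocarcinoma cells; signal is phosphorylated S6 detected by cytoblot immunostaining with HRP secondary.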 Conditions: A549 phospho-S6 cytoblot, 5 h, higher = more signal.
Experiment [8] concerns the target NADPH oxidase 2 (Homo sapiens) (UniProt P04839). Briefly: NOX2-dependent H2O2 signal modulators, primary screen, NOX inhibitor project, cell-based, HEK293-NOX2, PMA-stimulated, Amplex Red fluorescence (AID 1159). Also: test concentration not given here. To be noted: 45 min, higher = more signal, called active from +8 up or from −8 down.
For experiment [9], the target named is NADPH oxidase 4 (Homo sapiens) (UniProt Q9NPH5). Briefly: NOX4-dependent H2O2 signal modulators, primary screen, NOX inhibitor project, cell-based, HEK293-NOX4, tetracycline-induced, Amplex Red fluorescence (AID 1160). To be noted: 45 min, higher = more signal, called active from +8 up or from −8 down.
The target of experiment [10] is NADPH oxidase 5 (Homo sapiens) (UniProt Q96PH1). Briefly: NOX5-dependent H2O2 signal modulators, primary screen, NOX inhibitor project, cell-based, HEK293-NOX5, Amplex Red fluorescence (AID 1161). Conditions: HEK293-NOX5, ionomycin, 45 min, higher = more signal.
Experiment [11] in a line: A549 cell viability effects, profiling panel, calcein-AM fluorescence, 48 h, basal (AID 1162). Also: test concentration not given here. To be noted: higher = more signal.
The nature of experiment [12]: adipocyte viability effects, profiling panel, cell-based, 3T3-L1 adipocytes, calcein-AM fluorescence, 48 h, basal (AID 1163). Also: test concentration not given here. Conditions: 3T3-L1 adipocytes viability, higher = more signal.
The nature of experiment [13]: HepG2 cell viability effects, profiling panel, calcein-AM fluorescence, 48 h, basal (AID 1164). Also: test concentration not given here. Conditions: higher = more signal.
Experiment [14] is described as follows: MM1S cell viability effects, profiling panel, calcein-AM fluorescence, 48 h, basal (AID 1165).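 Also: viability of MM1S multiple myeloma cells under basal unstimulated conditions; test concentration not given here.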 Conditions: higher = more signal.
Experiment [15] can be described thus: basal RPMI8226 viability, no added stimulus, profiling panel, cell-based, calcein-AM fluorescence, 48 h, PK04 Diversity Set (AID 1166).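 Also: cells grown under basal conditions without added stimulus; test concentration not given here.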 Conditions: RPMI8226 myeloma viability, higher = more signal.
A short description of experiment [16]: basal HepG2 mitochondrial membrane potential changes, profiling panel, cell-based, JC-1 fluorescence, 24 h, 100 nL compound (AID 1167). Also: test concentration not given here. Conditions: higher = more signal.
The nature of experiment [17]: basal 3T3-L1 adipocyte mitochondrial potential changes, profiling panel, cell-based, JC-1 fluorescence, 3T3-L1 adipocytes, 24 h, 100 nL compound (AID 1168). Also: test concentration not given here. Conditions: JC-1 mitochondrial fluorescence, higher = more signal, called active from +8 up or from −8 down.
Experiment [18] in a line: basal RPMI8226 mitochondrial membrane potential changes, profiling panel, cell-based, JC-1 fluorescence, 24 h, 100 nL compound (AID 1169). Also: test concentration not given here. Conditions: RPMI8226 myeloma, JC-1 mitochondrial potential fluorescence, higher = more signal.
The nature of experiment [19]: basal MM1S mitochondrial membrane potential changes, profiling panel, cell-based, JC-1 fluorescence, 24 h, 100 nL compound (AID 1170). Also: test concentration not given here. To be noted: higher = more signal.
A short description of experiment [20]: A549 lung cancer cell viability effects, profiling panel, resazurin fluorescence, 24 h, PK04 Diversity Set (AID 1171). Also: test concentration not given here. Conditions: higher = more signal, called active from +8 up or from −8 down. (Resazurin is reduced to fluorescent resorufin, in cell work by metabolically active cells.)

Chain of NADPH oxidase 5 (Homo sapiens) (Q96PH1 whole entry, looked up): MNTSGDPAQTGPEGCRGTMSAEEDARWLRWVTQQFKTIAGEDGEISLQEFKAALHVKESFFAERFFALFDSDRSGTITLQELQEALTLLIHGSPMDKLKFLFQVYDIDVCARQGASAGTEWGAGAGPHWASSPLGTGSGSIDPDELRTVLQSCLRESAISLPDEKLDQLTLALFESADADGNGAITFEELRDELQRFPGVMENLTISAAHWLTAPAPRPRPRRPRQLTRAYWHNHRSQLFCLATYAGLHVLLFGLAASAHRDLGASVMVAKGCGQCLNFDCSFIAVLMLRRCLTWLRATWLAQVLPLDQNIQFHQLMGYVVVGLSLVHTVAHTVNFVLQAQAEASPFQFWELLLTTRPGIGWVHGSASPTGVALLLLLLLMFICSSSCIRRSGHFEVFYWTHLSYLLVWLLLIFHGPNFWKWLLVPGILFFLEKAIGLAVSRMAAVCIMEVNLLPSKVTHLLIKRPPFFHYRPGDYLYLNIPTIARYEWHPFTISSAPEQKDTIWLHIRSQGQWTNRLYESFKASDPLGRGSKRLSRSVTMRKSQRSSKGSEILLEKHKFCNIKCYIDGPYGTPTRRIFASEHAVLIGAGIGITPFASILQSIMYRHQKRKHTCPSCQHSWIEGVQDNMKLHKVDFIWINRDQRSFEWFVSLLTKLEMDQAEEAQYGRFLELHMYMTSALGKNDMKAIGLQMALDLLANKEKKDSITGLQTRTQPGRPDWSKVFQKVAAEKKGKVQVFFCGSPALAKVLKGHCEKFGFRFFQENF
Chain of NADPH oxidase 2 (Homo sapiens) (P04839 whole entry, looked up): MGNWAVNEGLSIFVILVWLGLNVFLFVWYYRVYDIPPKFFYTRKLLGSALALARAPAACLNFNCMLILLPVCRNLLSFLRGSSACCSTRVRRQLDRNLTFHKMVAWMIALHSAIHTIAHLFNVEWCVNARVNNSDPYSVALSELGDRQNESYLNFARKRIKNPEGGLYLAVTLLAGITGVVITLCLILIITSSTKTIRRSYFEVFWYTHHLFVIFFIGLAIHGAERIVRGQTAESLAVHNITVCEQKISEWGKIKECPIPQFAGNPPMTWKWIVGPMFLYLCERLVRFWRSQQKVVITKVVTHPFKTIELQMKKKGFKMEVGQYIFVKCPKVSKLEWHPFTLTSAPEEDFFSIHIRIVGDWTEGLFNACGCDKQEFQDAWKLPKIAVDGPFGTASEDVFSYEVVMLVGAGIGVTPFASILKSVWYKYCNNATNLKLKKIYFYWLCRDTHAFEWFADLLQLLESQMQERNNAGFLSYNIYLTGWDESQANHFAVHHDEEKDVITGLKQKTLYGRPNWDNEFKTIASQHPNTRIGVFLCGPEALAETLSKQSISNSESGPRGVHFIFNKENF
Chain of NADPH oxidase 4 (Homo sapiens) (Q9NPH5 whole entry, looked up): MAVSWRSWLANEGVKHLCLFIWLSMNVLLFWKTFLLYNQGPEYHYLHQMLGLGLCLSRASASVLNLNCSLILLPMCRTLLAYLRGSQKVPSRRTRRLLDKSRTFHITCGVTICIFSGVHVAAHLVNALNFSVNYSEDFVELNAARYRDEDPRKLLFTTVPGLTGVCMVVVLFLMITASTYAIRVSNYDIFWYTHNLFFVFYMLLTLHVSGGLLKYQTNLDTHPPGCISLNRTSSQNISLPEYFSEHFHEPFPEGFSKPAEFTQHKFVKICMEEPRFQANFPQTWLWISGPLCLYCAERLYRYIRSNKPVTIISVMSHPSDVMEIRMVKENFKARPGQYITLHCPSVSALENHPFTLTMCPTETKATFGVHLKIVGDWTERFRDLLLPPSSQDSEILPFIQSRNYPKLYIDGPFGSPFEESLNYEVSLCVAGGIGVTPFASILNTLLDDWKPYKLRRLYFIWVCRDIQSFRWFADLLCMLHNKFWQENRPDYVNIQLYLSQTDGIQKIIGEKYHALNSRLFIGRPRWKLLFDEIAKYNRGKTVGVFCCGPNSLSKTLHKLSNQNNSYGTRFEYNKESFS

As for `O=C1OCCC/C=C\[C@H]2OC34C=CCN(Cn5nnc6ccccc65)C(=O)[C@H]3N(CCCO)C(=O)[C@@H]4C12` (stereo not given in full), the z-score in experiment [1] was 0.0048 (inactive); in experiment [3], 1.16 (inactive); in experiment [4], 0.614 (inactive); in experiment [5] it was -0.443 (inactive); in experiment [6], 0.261 (inactive); in experiment [7] it was 1.16. For the same compound, the z-score was 0.821 (inactive) in experiment [8]; 0.689 (inactive) in experiment [9]; 2.02 in experiment [10]; -0.745 in experiment [11]; 0.737 in [12]; -0.395 in [13]. Besides, the z-score was 1.25 in experiment [14]; -0.284 in experiment [15]; -0.313 in experiment [16]; 1.16 (inactive) in experiment [17]; -0.0773 in [18]; -0.73 in [19]. Besides, in [20], the z-score was 0.651 (inactive). In [2], this compound displayed a composite z-score of 0.123.
Turning to `O=C1O[C@H](c2ccccc2)[C@H](c2ccccc2)N2[C@H]1[C@@H](C(=O)Nc1nc3ccccc3s1)[C@]1(C(=O)Nc3ccc(C#CC4=CCCCC4)cc31)[C@H]2c1ccc(OCCO)cc1`, the z-score was -0.199 (inactive) in experiment [1]; 2.54 (inactive) in [3]; 1.62 (inactive) in experiment [4]; 1.44 (inactive) in experiment [5]; 1.2 (inactive) in experiment [6]; -0.686 in experiment [7]. Besides, the z-score is 1.92 (inactive) in [8]; 0.266 (inactive) in [9]; 0.0146 in [10]; -0.641 in experiment [11]; 1.07 in [12]; -0.819 in experiment [13]. Also, the z-score in [14] was -1.69; in [15], -1.7; in experiment [16], -3.34; in experiment [17] it was 0.256 (inactive); in experiment [18] it was -1.07; in [19] it was -1.8. Besides, in experiment [20], the z-score was 0.18 (inactive). In experiment [2], the composite z-score was found to be 0.46.
As for `COc1ccc([Si](C)(C)[C@@H]2[C@@H](CCO)O[C@]3(C(=O)N(Cc4ccc(N5C(=O)c6cccc7cccc5c67)cc4)c4ccccc43)[C@H]2C)cc1`, the z-score was 0.317 (inactive) in experiment [1]; 3.28 (inactive) in [3]; 3.22 (inactive) in [4]; 0.146 (inactive) in [5]; 2.22 (inactive) in [6]; -0.511 in experiment [7]. In addition, the z-score in experiment [8] was 0.806 (inactive); in experiment [9], 0.417 (inactive); in experiment [10], 2.96; in [11], -0.35; in experiment [12] it was -0.903; in experiment [13], -3.63. Besides, the z-score in experiment [14] is -1.6; in experiment [15], -4.12; in experiment [16], 0.00779; in [17] it was 1.89 (inactive); in experiment [18], -1.11; in experiment [19], -1.15. For the same compound, the z-score in experiment [20] is -1.43 (inactive). The composite z-score in experiment [2] was 0.0355.
For `C=CCN1C(=O)[C@@]2(O[C@@H](CCO)[C@H]([Si](C)(C)c3ccc(OC)cc3)[C@H]2C)c2cc(N3C(=O)COc4ccccc43)ccc21`, the z-score in [1] is -0.37 (inactive); in [3] it was 24.5 (active); in experiment [4] it was 11.4 (active); in [5] it was -0.122 (inactive); in experiment [6] it was 2.68 (inactive); in experiment [7] it was 0.175. In addition, the z-score in experiment [8] was -0.548 (inactive); in [9] it was -0.111 (inactive); in [10], 0.0948; in experiment [11], -3.41; in [12], -0.967; in experiment [13] it was -4.72. Also, the z-score in experiment [14] is -2.74; in experiment [15] it was -4.33; in experiment [16] it was -2.17; in experiment [17], 2.78 (inactive); in experiment [18], -1.01; in experiment [19], -2.24. For the same compound, the z-score in experiment [20] was -5.02 (inactive). The composite z-score in experiment [2] came out at 0.0012.
As to `O=C1O[C@@H](c2ccccc2)[C@@H](c2ccccc2)N2[C@@H](c3ccc(O)cc3)[C@]3(C(=O)Nc4ccccc43)[C@@H](C(=O)NC[C@H](O)c3ccccc3)[C@H]12`, the z-score is 2.14 (inactive) in experiment [1]; 1.36 (inactive) in experiment [3]; -1.01 (inactive) in [4]; -1.22 (inactive) in experiment [5]; -1.89 (inactive) in [6]; 1.09 in experiment [7]. For the same compound, the z-score was 0.0877 (inactive) in experiment [8]; -0.423 (inactive) in [9]; 1.42 in experiment [10]; 0.0061 in experiment [11]; 0.874 in experiment [12]; -0.121 in experiment [13]. Besides, the z-score was -0.0487 in [14]; -1.08 in experiment [15]; -1.5 in [16]; -0.377 (inactive) in experiment [17]; -0.774 in experiment [18]; 0.32 in [19]. For the same compound, the z-score in experiment [20] is 0.314 (inactive). The compound also gave a composite z-score in experiment [2] of -0.151.

These data come from PubChem BioAssay.
